In PubChem BioAssay AID2528 (National Center for Advancing Translational Sciences (NCATS), 2010):
In all, about 350,000 compounds went through this assay and about 700 (0.2%) were called active. This excerpt belongs to a sample that is enriched for actives. Values without a mark were called inactive. The call rests on the fitted dose curve; in most records, active means well fitted inhibition curve with a large enough effect; inconclusive means small, poorly fitted or top-dose-only effect; inactive means flat fitted curve, though single readings scatter.

molecular target: RecQ-like DNA helicase BLM (Homo sapiens) (UniProt P54132); test: qHTS Assay for Inhibitors of Bloom's syndrome helicase (BLM); details: recombinant BLM DNA unwinding, fluorescence dequenching; series mostly up to 56.1 µM; activity change, negative = inhibition: at the top concentration; further: nearly all actives have a fitted effect of over 35% in size
Sequence (P54132 whole entry, looked up): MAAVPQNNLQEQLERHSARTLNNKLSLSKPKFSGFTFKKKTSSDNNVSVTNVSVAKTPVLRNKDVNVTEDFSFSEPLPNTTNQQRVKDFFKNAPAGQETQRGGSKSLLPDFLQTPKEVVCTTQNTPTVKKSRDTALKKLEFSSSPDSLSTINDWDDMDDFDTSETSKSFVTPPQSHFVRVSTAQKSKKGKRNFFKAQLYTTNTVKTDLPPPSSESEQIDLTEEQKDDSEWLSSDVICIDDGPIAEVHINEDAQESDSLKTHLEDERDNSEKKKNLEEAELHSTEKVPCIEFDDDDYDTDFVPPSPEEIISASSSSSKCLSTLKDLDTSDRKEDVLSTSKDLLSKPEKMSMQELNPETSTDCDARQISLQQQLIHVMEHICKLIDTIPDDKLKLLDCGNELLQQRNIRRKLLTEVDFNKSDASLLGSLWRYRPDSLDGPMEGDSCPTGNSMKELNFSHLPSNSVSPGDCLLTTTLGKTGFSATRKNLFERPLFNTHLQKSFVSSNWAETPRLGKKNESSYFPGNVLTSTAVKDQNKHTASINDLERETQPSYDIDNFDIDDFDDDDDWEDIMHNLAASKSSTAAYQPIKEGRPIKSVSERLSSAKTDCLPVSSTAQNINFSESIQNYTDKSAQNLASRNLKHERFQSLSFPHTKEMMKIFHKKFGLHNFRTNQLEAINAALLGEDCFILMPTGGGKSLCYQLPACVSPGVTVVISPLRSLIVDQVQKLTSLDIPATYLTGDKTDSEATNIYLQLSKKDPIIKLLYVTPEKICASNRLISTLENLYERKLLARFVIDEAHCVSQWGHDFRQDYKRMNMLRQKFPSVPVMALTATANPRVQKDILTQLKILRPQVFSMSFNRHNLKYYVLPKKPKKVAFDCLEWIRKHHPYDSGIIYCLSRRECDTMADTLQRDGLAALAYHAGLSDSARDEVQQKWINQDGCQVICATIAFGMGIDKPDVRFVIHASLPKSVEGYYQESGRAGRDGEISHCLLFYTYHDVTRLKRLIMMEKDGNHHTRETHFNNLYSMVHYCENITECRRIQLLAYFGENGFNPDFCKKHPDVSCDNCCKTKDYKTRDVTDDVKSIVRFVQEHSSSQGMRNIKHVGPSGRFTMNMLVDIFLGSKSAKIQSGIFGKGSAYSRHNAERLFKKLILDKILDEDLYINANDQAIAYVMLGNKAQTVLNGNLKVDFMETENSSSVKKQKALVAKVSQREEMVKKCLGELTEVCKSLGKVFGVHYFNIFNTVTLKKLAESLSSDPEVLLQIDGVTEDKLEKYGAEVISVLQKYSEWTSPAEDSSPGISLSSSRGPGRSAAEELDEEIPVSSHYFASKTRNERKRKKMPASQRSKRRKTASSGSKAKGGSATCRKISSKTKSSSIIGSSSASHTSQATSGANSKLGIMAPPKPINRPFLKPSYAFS
Text: Survival of cells and the faithful propagation of the genome depend on elaborate mechanisms of detecting and repairing DNA damage. Treatment of advanced cancer relies on radiation therapy or chemotherapy, which kill cancer cells by causing extensive DNA damage. It is often found, that cancer cells develop resistance to therapy through enhanced activity of DNA repair functions; this has led to an increased interest in developing drugs that interfere with DNA repair, which could sensitize cancer cells to conventional therapy.
This validation qHTS assay pertains to human BLM, which is important in resolving abnormal DNA structures formed during replication or homologous recombination. Shutting down the expression of BLM leads to chromosomal instability and higher radiation sensitivity in cultured cells.
The validation assay was a fluorescence quenching based kinetic qHTS for BLM Helicase DNA unwinding. The activity was measured as ATP-dependent separation of a 20-bp DNA duplex extended by 30-nt single-stranded tails (forked duplex). The forked DNA substrate was tagged with rhodamine fluorophore (carboxytetramethyl rhodamine, TAMRA) and BHQ-2 (Black Hole Quencher 2) dark quencher. Strand separation results in an increase in the fluorescence of TAMRA (excitation 525 nm, emission 598 nm). This substrate construct operates in a red-shifted region where very few compound library members have been noted to fluoresce (PubChem AIDs 593 and 594). An additional feature of the assay is the inclusion of 2.5 ug/ml poly (dIdC), to reduce interference by compounds such as DNA intercalators, a major source of false inhibitors.
Ian Hickson, University of Oxford
Opher Gileadi, Structural Genomics Consortium, University of Oxford
Screening Center PI: Austin, C.P.
Screening Center: NIH Chemical Genomics Center [NCGC]
Three uL of reaction buffer (25 mM Tris-HCl (pH 8.0), 5 mM NaCl, 2 mM MgCl2, 1mM DTT, 0.01% Tween- 20, and 2.5 ug/ml poly(dI-dC), including enzyme (50 nM BLM), were dispensed into a 1536-well Greiner black assay plate via solenoid-valve based nanoliter dispensers. Compounds (23 nl each in columns 5-48) and control (23 nl each in column 2 as dose-response) were transferred via a Kalypsys pintool equipped with a 1536-pin array. The plates were incubated for 15 min at room temperature, and then 1 ul of substrates (200 nM DNA and 2 mM ATP, final concentrations) was added to start the reaction. The plate was transferred into a ViewLux high-throughput CCD imager where the reaction progress was measured in a discontinuous kinetic mode (two reads spaced 2 hours apart, with intermediate room temperature incubation of the covered assay plate) by using standard red-fluorescence optics (excitation filter 525 nm, emission filter 598 nm). Enzyme-free and vehicle (DMSO) controls were included for signal normalization.
Potency means the concentration at half of the fitted maximal effect.

Structure (SMILES) | Potency | activity change, negative = inhibition [%]
CC[N+](C)(CC)CCC[n+]1c(-c2ccccc2)c2cc(N)ccc2c2ccc(N)cc21 | 5.01 µM (active) | –
COc1cccc(N2C(=O)NC(=O)/C(=C\c3ccc([N+](=O)[O-])s3)C2=O)c1 | – | -15.1
CCCCCCCCCCCCN=C(N)N | – | -12.6
N#Cc1cc(Br)c(O)c(Br)c1 | – | -1.65
C[C@H]1C/C=C/[C@@H]2[C@@H]3O[C@]3(C)[C@@H](C)[C@H]3[C@H](Cc4ccccc4)NC(=O)[C@]32OC(=O)O/C=C/[C@](C)(O)C1=O | – | 0.289
O=C(OCC1O[C@@H](OC(=O)c2cc(O)c(O)c(O)c2)[C@@H](OC(=O)c2cc(O)c(O)c(O)c2)[C@@H](OC(=O)c2cc(O)c(O)c(O)c2)[C@@H]1OC(=O)c1cc(O)c(O)c(O)c1)c1cc(O)c(O)c(O)c1 (stereo not given in full) | 0.501 µM (active) | –
CC(C)(Cc1c[nH]c2ccc(Cl)cc12)NCCOc1ccccc1OCC1CC1 | – | -0.797
COC([CH2][Hg])CNC(=O)c1ccccc1OCC(=O)O (stereo not given) | – | 3.32
CCN(CC)c1nc(C)cc(OP(=S)(OC)OC)n1 | – | -6.05
CC(=O)[O][Sn]([c]1ccccc1)([c]1ccccc1)[c]1ccccc1 | – | -1.25
C[C@]12O[C@H](C[C@@]1(O)C(=O)O)n1c3ccccc3c3c4c(c5c6ccccc6n2c5c31)CNC4=O | – | 4.13
COc1ccc(N2C(=O)/C(=C/c3ccco3)C(=O)NC2=S)cc1 | 12.6 µM (active) | –
CN(C)C[C@H]1CCCC[C@]1(O)c1cccc(O)c1 | – | -3.36
O=C1CCc2cccc3c2N1CC3 | – | 1.45
C[C@@H]1C[C@H]2CC[C@H](O2)[C@H](C)C(=O)O[C@@H](C)C[C@@H]2CC[C@@H](O2)[C@@H](C)C(=O)O[C@H](C)C[C@H]2CC[C@H](O2)[C@H](C)C(=O)O[C@@H](C)C[C@@H]2CC[C@@H](O2)[C@@H](C)C(=O)O1 | – | -1.93
